Experimental data as given in PubChem BioAssay (NCATS).
Several values for one entry are separate records, joined by “and”; a condition that tells them apart may be missing. Equal values may be shown once. A number with no mark means an inactive call. Results filed as inconclusive are left out. A call without a number means that no potency is given here. Activity calls are given as the source filed them. Unless noted, calls come from the whole dose curve; as a rule, active = well fitted curve in the direction sought with a large enough effect; inconclusive = small, poorly fitted or top-dose-only effect, or another doubt; inactive = no such curve, though single readings can be large; an effect the other way counts as inactive or inconclusive.

Experiments:
[1] = test system: PA-1; experiment: Primary qHTS to identify gynecologic anti-cancer compounds using libraries of approved drugs and bioactive compounds (AID 1345084); conditions: Gynecologic cancer cell panel viability, ATPlite luminescence, 48 h; series mostly up to 57.5 µM; note: nearly all actives have a fitted effect of over 55% in size; note: potency is the fitted concentration of half-maximal effect
How it was run: (§1)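 Cells, 1,000 per well, were allowed to settle for 16 h at 37 C before compound addition. Five concentrations were tested for 48 h, and viability was read by ATPlite luminescence after 15 min at room temperature.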

[2] = test system: SKOV3; experiment: as above; conditions: Gynecologic cancer cell panel viability, ATPlite luminescence, 48 h; series mostly up to 57.5 µM
How it was run: as §1

[3] = test system: Tov-21-G; experiment: as above; conditions: Gynecologic cancer cell panel viability, ATPlite luminescence, 48 h; series mostly up to 57.5 µM
How it was run: as §1

[4] = test system: Tov112D; experiment: as above; conditions: Gynecologic cancer cell panel viability, ATPlite luminescence, 48 h; series mostly up to 57.5 µM
How it was run: as §1

[5] = Drug repurposing screens with cells derived from glioblastoma tumor samples (AID 1345199); conditions: GBM patient neurospheres viability, ATP luminescence, 48 h; note: nearly all actives have a fitted effect of over 40% in size; note: potency is the fitted concentration of half-maximal effect
How it was run: (§2)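 Four patient lines of CD133+ GBM neurospheres were screened at several concentrations; hits were retested in those lines plus three slower-growing GBM lines, using 48-hour treatment and ATP-based viability.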

[6] = test system: astro; experiment: as above; conditions: viability, ATP luminescence, 48 h; series mostly up to 45.9 µM
How it was run: as §2

[7] = target: Nuclear receptor subfamily 1 group I member 2 (Rattus norvegicus) (UniProt Q9R1A7); experiment: qHTS assay for small molecule activators of the rat pregnane X receptor (rPXR) signaling pathway (AID 651751; call rule not given here); conditions: rPXR reporter cells, luciferase (One-Glo), 24 h
Nuclear receptor subfamily 1 group I member 2 (Rattus norvegicus), sequence (Q9R1A7 whole entry, looked up): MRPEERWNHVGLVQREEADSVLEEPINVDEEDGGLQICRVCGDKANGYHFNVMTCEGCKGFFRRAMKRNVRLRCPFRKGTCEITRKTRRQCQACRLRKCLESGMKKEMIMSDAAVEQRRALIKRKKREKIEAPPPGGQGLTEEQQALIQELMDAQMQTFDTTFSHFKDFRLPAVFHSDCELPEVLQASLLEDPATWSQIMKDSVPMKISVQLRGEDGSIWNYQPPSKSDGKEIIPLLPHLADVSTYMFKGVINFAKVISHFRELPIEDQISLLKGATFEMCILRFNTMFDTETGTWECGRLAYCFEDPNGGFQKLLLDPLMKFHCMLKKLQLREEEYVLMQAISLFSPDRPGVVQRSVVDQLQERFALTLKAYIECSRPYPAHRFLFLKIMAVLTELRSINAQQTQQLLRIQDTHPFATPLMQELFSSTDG

[8] = at 45.9 µM (top of the series), tumour line B
[9] = at 45.9 µM (top of the series), tumour line D
[10] = at 20 µM (top of the series), tumour line C
[11] = at 21.2 µM (top of the series), tumour line B
[12] = at 21.2 µM (top of the series), tumour line D
[13] = at 46.1 µM (top of the series), tumour line C

Row | SMILES | Potency [1] | Potency [2] | Potency [3] | Potency [4] | activity, negative = cell killing [5, 8] | activity, negative = cell killing [5, 9] | activity, negative = cell killing ([5]; at 46 µM (top of the series), tumour line A) | Potency [6] | activity, negative = cell killing [5, 10] | activity, negative = cell killing [5, 11] | activity, negative = cell killing [5, 12] | activity, negative = cell killing [5, 13] | Potency ([5]; tumour line A) | max response [7] | Potency ([5]; tumour line D)
1 | CC(=O)Oc1ccc(C(=C2CCCCC2)c2ccc(OC(C)=O)cc2)cc1 | inactive | inactive | inactive | inactive | -19.5% | -13.6% | -21.3% | inactive |  |  |  |  |  |  | 
2 | CC1=C(C(=O)O)N2C(=O)[C@@H](NC(=O)[C@H](N)c3ccc(O)cc3)[C@H]2SC1 | inactive | inactive | inactive | inactive |  |  |  | inactive | -0.623% | -10.2% | -21.8% |  |  |  | 
3 | CCCCCC=CCC=CCCCCCCCC(=O)OCC | inactive | inactive | inactive | inactive | -5.69% | -29.1% |  | inactive |  |  |  | -8.48% |  |  | 
4 | COc1ccc(C2C(=O)c3ccccc3C2=O)cc1 | inactive | inactive | inactive | inactive | -10.6% | -14.2% |  | inactive |  |  |  | -5.24% |  |  | 
5 | CC/C(=C(/CC)c1ccc(O)cc1)c1ccc(O)cc1 | inactive | inactive | inactive | inactive | -24.8% |  |  |  |  |  |  | -3.33% | 14.1 µM (active) | 1.62% and -5.34% | 
6 | CC(C)=CCC1C(=O)N(c2ccccc2)N(c2ccccc2)C1=O | inactive | inactive | inactive | inactive |  |  |  | inactive |  |  |  | 3.79% |  |  | 
7 | C#C[C@]1(O)CC[C@H]2[C@@H]3CCC4=CC(=O)CC[C@@H]4[C@H]3CC[C@@]21C | 17.8 µM (active) | inactive | inactive | inactive | -9.83% | 3.81% |  | inactive |  |  |  | -18.8% |  |  | 
8 | CC(=O)O[C@]1(C(C)=O)CC[C@H]2[C@@H]3C[C@H](C)C4=CC(=O)CC[C@]4(C)[C@H]3CC[C@@]21C | inactive | inactive | inactive | inactive |  |  |  | inactive |  |  |  | -19.7% | 17.8 µM (active) |  | 
9 | CC(=O)OCC(=O)[C@@]1(OC(C)=O)[C@@H](C)C[C@H]2[C@@H]3C[C@H](F)C4=CC(=O)C=C[C@]4(C)[C@@]3(F)[C@@H](O)C[C@@]21C | inactive | inactive | inactive | inactive | -11.4% | 4.06% |  | inactive |  |  |  | -10.3% |  |  | 
10 | COc1cc(N)c(Cl)cc1C(=O)NC1CCN(CCCOc2ccc(F)cc2)CC1OC (stereo not drawn) | inactive | inactive | inactive | inactive |  |  |  | inactive | -1.31% | -11.4% |  |  | 5.62 µM (active) |  | 
11 | Cc1ncc(CSSCc2cnc(C)c(O)c2CO)c(CO)c1O | inactive | inactive | inactive | inactive | -0.0133% | -10.6% |  | inactive |  |  |  | 3.55% |  |  | 
12 | CCOC(=O)OC(C)OC1=C(C(=O)Nc2ccccn2)N(C)S(=O)(=O)c2ccccc21 (stereo not drawn) | inactive | inactive | inactive | inactive | -23.8% | -1.93% |  | inactive |  |  |  | 20.6% |  |  | 
13 | COc1ccc(CN2CCN(C(c3ccc(F)cc3)c3ccc(F)cc3)CC2)c(OC)c1OC | inactive | inactive | inactive | inactive |  |  |  | 35.5 µM (active) |  |  |  | -24.3% | 3.16 µM (active) |  | 11.2 µM (active)
14 | CCN(CC)CCNC(=O)COc1ccc(Cl)cc1 | inactive | inactive | inactive | inactive | 1.81% | -18.1% |  | inactive |  |  |  |  |  |  | 
15 | CCCC(=O)Nc1ccc(OCC(O)CNC(C)C)c(C(C)=O)c1 (stereo not drawn) | inactive | inactive | inactive | inactive |  |  |  | inactive | -9.42% | -3.87% | 11% |  |  |  | 
16 | CCCSS/C(CCO)=C(\C)N(C=O)Cc1cnc(C)nc1N | inactive | inactive | inactive | inactive |  |  |  | 22.4 µM (active) |  |  |  | -24.8% |  |  | 
17 | CC1(C)OC[C@@H](COC(=O)CCc2ccc(OC[C@@H](O)CNCCNC(=O)N3CCOCC3)cc2)O1 | inactive | inactive | inactive | inactive | -1.97% and -1.33% | -8.36% and -5.13% |  | inactive |  |  |  | 1.06% and -5.37% |  |  | 
18 | Cc1cc(O)c(C(C)C)cc1Cl | inactive | inactive | inactive | inactive | -5.69% | -7.04% |  | inactive |  |  |  | 8.96% |  |  | 
